# Source: PubChem BioAssay
# Only some compounds are listed: those with a hit (about 3.7% of all), similar ones and a draw of the others.
# BoNT-A LC inh2 = blocks Botulinum neurotoxin A light chain protease; inhibition, % at 10 µM; 360,000 tested, 0.17% active; multiplex microsphere protease substrate cleavage, flow cytometry; further: plate controls were buffer without enzyme for full effect and enzyme alone for no effect
# Anthrax LF inh2 = inhibitors of Bacillus anthracis lethal factor protease; P15917; multiplex microsphere protease cleavage assay, LF; inhibition, % at 10 µM; 360,000 tested, 0.12% active; AID 588501; further: plate controls were buffer without enzyme for full effect and enzyme alone for no effect
# MazF activator = activators of E. coli MazEF toxin-antitoxin RNase; activation, % at 20 µM; P0AE70; 350,000 tested, 0.32% active; FAM/BHQ RNA-DNA oligo cleavage fluorescence, 5 h; in the data active means activation above about 50%
# Target sequence (P0AE70 whole entry, looked up): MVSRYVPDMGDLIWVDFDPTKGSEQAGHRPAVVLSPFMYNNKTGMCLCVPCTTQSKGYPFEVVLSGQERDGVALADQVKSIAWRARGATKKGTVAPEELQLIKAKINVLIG
# Autofluor counter = counter-screen for toxin protease inhibitors: compound fluorescence. compound autofluorescence counterscreen, microsphere flow cytometry; stronger effect = higher value. 360,000 tested, 3.1% active. AID 624483. fluorescence intensity (no concentration beside the values); in the data active means fluorescence intensity above about 16000; inconclusive means no clear call, values can overlap the other calls
# BoNT-F LC inh = blocks Botulinum neurotoxin F light chain protease | Multiplex microsphere protease cleavage assay, flow cytometry | inhibition, % at 10 µM | 360,000 tested, 0.22% active | AID 588497; in the data active means inhibition above about 35%, passing the limit was not always enough; inconclusive means no clear call, values can overlap the other calls; further: plate controls were buffer without enzyme for full effect and enzyme alone for no effect
# Numbers without * were called inactive; ? = inconclusive; . = no result given. Unless noted, no stated cut-off is given here; in the data, active means inhibition above about 30%; inconclusive means no clear call, values can overlap the other calls; inactive means below that.
SMILES,BoNT-A LC inh2,Anthrax LF inh2,MazF activator,Autofluor counter,BoNT-F LC inh
COc1ccc(Br)cc1CN1CCSCC1,?,-18,-8,4179,?
CCOC(=O)c1ccc(NC(=O)CSC2=NC(=O)C(CC)C(=O)N2)cc1 (stereo unspecified),0,-2,5,16464*,-2
Cc1ccc(S(=O)(=O)CCC(=O)OC(C)c2nnc(-c3cccs3)o2)cc1 (stereo unspecified),0,-4,6,8055,7
Cn1c(=O)c2c3c(sc2n2cnnc12)CCC3,0,-1,-2,3279,-2
CCOC(=O)C1=C(C)NC(C)=C(C(=O)OCC)C1/C=C/c1ccccc1,3,1,-4,22125*,2
O=C(Nc1ncc(Cc2ccccc2)s1)c1cccs1,0,0,6,2819,-7
CCOC(=O)c1cnn(-c2cccc(Cl)c2)c1N,-2,-3,7,16767*,-4
CCSc1ccc([C@@H]2[C@H]3C(=O)N(CC)C(=O)[C@H]3[C@]3(C(=O)OC)CCCCN23)cc1,-4,4,-32,21568*,30
COc1cc(-c2nc(-c3ccccc3)c(-c3cccs3)[nH]2)cc(OC)c1O,-1,0,15,24448*,-2
O=C/C(=C\Nc1ccccn1)c1nc2ccccc2o1,?,-1,7,17474*,-6
CC(C)c1ccc(NC(=O)CN2C(=O)NC3(CCCC3)C2=O)cc1,-5,12,3,3653,-30
O=C(O)C1C2C=CC(C2)C1C(=O)Nc1cccc(C(F)(F)F)c1 (stereo unspecified),3,2,1,3235,50*
O=C(COc1ccc2ccccc2c1Br)N1CCN(c2ccccn2)CC1,2,-1,-10,21691*,1
CCCCSC1=NN1c1nc(N)nc(C)c1CC,3,-2,6,22245*,7
COC(=O)c1ccc(NC(=S)N2CCN(Cc3ccccc3)CC2)cc1,0,-2,-8,6365,-1
CC(C(=O)NCc1ccco1)n1cc([N+](=O)[O-])cn1 (stereo unspecified),0,-2,-1,4087,-3
COc1ccc(-c2cc(C(=O)Nc3cccc(C(C)=O)c3)no2)cc1,1,2,5,19306*,1
Cc1nc2ccc3[nH]snc3c2n1,0,-1,2,23032*,2
CN1CCN(C(=O)c2ccc(COc3cc(Cl)ccc3Cl)o2)CC1,-1,-4,-15,3270,5
O=C(COc1ccccc1Cc1ccccc1)NCCCN1CCOCC1,0,8,0,4330,3
COc1ccccc1NC(=O)N(CCN1CCCC1)Cc1cc2cc(C)ccc2[nH]c1=O,-3,0,1,23245*,-2
O=C(O)CCC(=O)Nc1ccc(Br)cn1,0,-7,11,5899,-8
COC(=O)[C@H](C)N(Cc1ccc(Cl)c(Cl)c1)S(=O)(=O)CCN1CCCC1,0,8,8,3887,-3
CCCCCc1nnc(NC(=O)OCCC)s1,0,-1,14,4094,3
COCCCn1cc(CN2CC(N3CCN(CCN(C)C)CC3)CS2(=O)=O)nn1 (stereo unspecified),0,-5,.,5935,8
SMILES,BoNT-A LC inh2,Anthrax LF inh2,MazF activator,Autofluor counter,BoNT-F LC inh
COc1cccc(-c2cc(C(=O)Nc3ccccc3SC)no2)c1,?,1,-2,16463*,-1
O=C(NCc1ccc2c(c1)OCO2)C1CCN(c2ccc(S(=O)(=O)N3CCCC3)cc2)CC1,-1,-2,2,19826*,-4
C=CCn1c(CCNC(=O)c2cccs2)nnc1SCC(=O)c1cccc([N+](=O)[O-])c1,4,0,-2,14951,5
COc1ccccc1NC(=O)c1nnn(Cc2ccccc2)c1NC(=O)C(F)(F)F,2,-6,-2,8810,6
CCOC(=O)c1sc(-c2ccc(F)cc2)cc1N,-5,-2,-5,25606*,-9
FC(F)(F)c1cccc(N2CCN(CC3CC=CCC3)CC2)c1 (stereo unspecified),-1,-4,0,3051,-6
O=C(O)c1cc2ncc(CCO)cn2n1,3,-2,1,4664,27
Cc1ccc(C(=O)OCC(=O)Nc2ncc(C(F)(F)F)cc2Cl)cc1NC(=O)c1ccco1,-4,1,5,20917*,-4
Cc1nc2ncnn2c(N2CCC(C(=O)NC3CCCC3)CC2)c1Cc1ccccc1,0,-1,-8,11151,1
CC1Oc2ccccc2N(CC(=O)c2cccc(Cl)c2)C1=O (stereo unspecified),12,-12,-4,19669*,13
CCOC(=O)c1c(C)[nH]c(C(=O)OC(C)C(=O)NC2CCCCC2C)c1C (stereo unspecified),0,-4,-4,4174,-14
CC(=O)c1ccc(N(CC(=O)NC2CCS(=O)(=O)C2)S(=O)(=O)c2ccc(Cl)cc2)cc1 (stereo unspecified),6,6,-3,4010,9
O=C(Nc1ccc(S(=O)(=O)Nc2nccc(C3Cc4ccccc4C(=O)O3)n2)cc1)c1ccccc1 (stereo unspecified),1,-2,1,23166*,2
Cc1occc1C(=O)N1CCC2(CC1)OCCO2,?,-1,-4,23817*,-1
O=c1c2ccccc2c(=O)n2n1Cc1ccccc1C2,0,-7,10,3716,4
Cc1ccc2nc(-c3ccc(NC(=O)c4ccco4)cc3)[nH]c2c1,-1,-2,-10,8399,-8
COc1ccc(NC(=O)CSc2nnc(-c3ccccc3C)n2N)cc1,-2,-1,1,22454*,-2
CC1(C)OC(=O)C2=C(C[C@@H](C3CCCC3)O[C@H]2CCc2cccc(Cl)c2)O1,0,0,.,5445,10
CCN1C(=O)/C(=C/N(C)C)c2ccccc21,0,2,12,16312*,-5
CCn1cc(/C=N\NC(=O)Cc2ccc(Cl)cc2)cn1,0,0,11,1956,-2
O=C1OC[C@H]2CCCN2C(=O)[C@@H](CC(=O)N(CCO)Cc2ccccc2)C/C=C\CC[C@H]1Cc1ccc(F)cc1,0,-8,3,3909,-2
O=C(NCc1ccco1)c1cc2c(s1)CCCCC2,10,-19,7,18946*,13
COc1cc(C(=O)Nc2nc3ccccc3[nH]2)ccc1OC(F)F,0,-11,13,4408,2
CC(=O)Nc1cccc(C(=O)N/N=C/c2cccc(C)n2)c1,2,-3,6,3846,46*
CCOP(=O)(OCC)c1nc(-c2cccc3ccccc23)oc1NCc1ccc(OC)cc1,-2,-4,2,5422,-11
CCc1c(C)nc(SCC(=O)Nc2nc(-c3ccc(OC)cc3)cs2)[nH]c1=O,-1,2,1,4143,0
O=C(NCc1cccnc1)c1cccnc1-c1nc2ccccc2s1,1,1,3,22730*,1
